Data taken from PubChem BioAssay (NCATS).
Records with an inconclusive call do not appear. The source made the active and inactive calls. Unless noted, calls come from the whole dose curve; as a rule, active = well fitted curve in the direction sought with a large enough effect; inconclusive = small, poorly fitted or top-dose-only effect, or another doubt; inactive = no such curve, though single readings can be large; an effect the other way counts as inactive or inconclusive.

How the values were obtained:
[1] = Cell Viability - BJ (AID 421; calls by dose curve;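 note: potency is the fitted concentration of half-maximal effect; cells exposed to compound for 40 hours at 37 °C before readout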); conditions: BJ fibroblast viability, qHTS
Summary of the method: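 Cytotoxicity as drop in intracellular ATP (CellTiter-Glo, 20 min RT) after 40 hr compound exposure of BJ fibroblasts at 37 °C. Titrations scaled between DMSO and 100 uM tamoxifen, Hill-fitted for AC50.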

[2] = Cell Viability - Jurkat (AID 426;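 active = dose-dependent loss of cell ATP signal giving a full or clear fitted curve, ranked by lower potency value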; note: potency is the fitted concentration of half-maximal effect); conditions: qHTS
Summary of the method: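 Jurkat (clone E6-1, human T-cell leukemia) cells, 5000/well in complete medium, were exposed to compound for 40 hr at 37 °C. Viability was read as intracellular ATP by CellTiter-Glo luminescence; AC50 came from Hill fits of concentration-response data.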

[3] = Cell Viability - HepG2 (AID 433; calls by dose curve;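 note: potency is the fitted concentration of half-maximal effect; potency for ATP loss meaning cytotoxicity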); conditions: qHTS
Summary of the method: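 HepG2 hepatocellular carcinoma cells (1500/well) were treated with compounds for 40 h at 37 °C in complete medium; intracellular ATP was read by CellTiter-Glo luminescence. Data were normalized to DMSO and 100 uM tamoxifen, and AC50 came from Hill fits.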

[4] = Cell Viability - MRC5 (AID 434; calls by dose curve;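 note: potency is the fitted concentration of half-maximal effect; potency reflects cytotoxicity seen as loss of intracellular ATP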); conditions: MRC5 lung fibroblast viability, qHTS
Summary of the method: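 MRC5 normal human lung fibroblasts (1500/well) were treated with compounds for 40 hr at 37 °C in complete medium, and viable cells were measured as intracellular ATP by CellTiter-Glo luminescence. AC50 came from Hill fits, normalized to DMSO and 100 uM tamoxifen.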

[5] = Cell Viability - SK-N-SH (AID 435; calls by dose curve;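 note: potency is the fitted concentration of half-maximal effect; compound exposure lasted 40 h at 37 °C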); conditions: SK-N-SH neuroblastoma cell viability qHTS
Summary of the method: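 SK-N-SH human neuroblastoma cells (1500/well) were exposed to compounds in complete medium for 40 h at 37 °C, and intracellular ATP was then measured by CellTiter-Glo luminescence. AC50 was taken from Hill fits, normalized to DMSO and 100 uM tamoxifen.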

[6] = Cell Viability - N2a (AID 540); conditions: N2a mouse neuroblastoma cell viability; at 92.2 µM (top of the series);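 note: plate controls were DMSO alone for no effect and tamoxifen control for full effect; nearly all actives have a fitted effect of over 45% in size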
Summary of the method: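 Mouse neuroblastoma N2a cells (1500/well) were preincubated 5 hr at 37 °C, then exposed to compounds for 40 hr at 37 °C in complete medium. Viability was read as intracellular ATP by CellTiter-Glo luminescence; AC50 from Hill fits.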

[7] = Cell Viability - NIH 3T3 (AID 541); conditions: NIH 3T3 cell viability, qHTS; at 92.2 µM (top of the series);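 note: plate controls were DMSO alone for no effect and tamoxifen positive control for full effect; nearly all actives have a fitted effect of over 25% in size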
Summary of the method: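 NIH 3T3 mouse embryo fibroblasts (1000 cells/well) were plated in complete medium and treated with compound for 40 hr at 37 °C. Viability was read as intracellular ATP by CellTiter-Glo luminescence; AC50 values came from Hill-equation fits of concentration-response data.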

[8] = Cell Viability - HUV-EC-C (AID 542); conditions: HUV-EC-C endothelial cell viability, qHTS; note: potency is the fitted concentration of half-maximal effect; nearly all actives have a fitted effect of over 35% in size
Summary of the method: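 HUV-EC-C normal human vascular endothelial cells, 1000 cells/well, pre-incubated 5 hr at 37 °C, then exposed to compounds for 40 hr at 37 °C in complete medium. Viability measured as intracellular ATP by CellTiter-Glo luminescence; AC50 from Hill fits.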

[9] = Cell Viability - H-4-II-E (AID 543); conditions: H-4-II-E rat hepatoma viability; note: potency is the fitted concentration of half-maximal effect; nearly all actives have a fitted effect of over 35% in size
Summary of the method: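 Rat hepatoma H-4-II-E cells (1500/well) were plated, incubated 5 hr at 37 °C, then exposed to compounds for 40 hr at 37 °C. Cellular ATP was read by CellTiter-Glo luminescence; AC50 came from Hill-equation fits of concentration-response data.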

[10] = Cell Viability - SH-SY5Y (AID 544); conditions: SH-SY5Y neuroblastoma cell viability; note: potency is the fitted concentration of half-maximal effect; nearly all actives have a fitted effect of over 55% in size
Summary of the method: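 Human neuroblastoma SH-SY5Y cells (1500/well) in complete medium were exposed to compounds for 40 hr at 37 °C; intracellular ATP was then quantified by CellTiter-Glo luminescence after 20 min at room temperature. AC50 came from Hill-equation concentration-response fits.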

[11] = Cell Viability - Renal Proximal Tubule (AID 545); conditions: renal proximal tubule cells viability, primary cells of rat origin; at 91.7 µM (top of the series);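 note: 0% = DMSO only and -100% = 100 µM tamoxifen; nearly all actives have a fitted effect of over 40% in size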
Summary of the method: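 Primary rat renal proximal tubule cells (1000/well) were treated with compounds for 40 hr at 37 °C in complete medium. Intracellular ATP was measured by CellTiter-Glo luminescence, and AC50 values came from Hill-equation fits of concentration-response data.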

[12] = Cell Viability - Mesenchymal (AID 546); conditions: mesenchymal cells viability, qHTS;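 note: potency is the fitted concentration of half-maximal effect; cells exposed to compound for 40 hours before reading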
Summary of the method: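 Normal human renal glomerulus-derived kidney mesenchymal cells, 1000 per well in complete medium, were treated with compounds for 40 hr at 37 °C. Viability was read as intracellular ATP by CellTiter-Glo luminescence; AC50 values came from Hill-equation fits of qHTS concentration-response data.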

[13] = Cellular Toxicity (caspase-3) HepG2 (AID 654);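 note: cells exposed to compound for 16 hours before reading; 0% = DMSO alone and 100% = caspase signal from 100 µM tamoxifen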
Summary of the method: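 HepG2 cells (1500/well) in complete medium were treated with compounds for 16 hr at 37 °C. Caspase-3/7 activity was then read as luminescence from peptide-aminoluciferin cleavage. AC50 came from Hill fits, normalized to DMSO and 100 uM tamoxifen.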

[14] = Cellular Toxicity (caspase-3) Jurkat (AID 655);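 note: cells exposed to compound for 16 h at 37 °C before reading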
Summary of the method: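 Jurkat cells (5000/well) in complete medium were treated with compounds for 16 hr at 37 °C, then Caspase-Glo 3/7 luminescence was read after 20 min at room temperature. Data normalized to DMSO (basal) and 100 uM tamoxifen (100%); AC50 from Hill fit.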

[15] = Cellular Toxicity (caspase-3) HUV-EC-C (AID 656);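 note: 0% = DMSO basal and 100% = 100 µM tamoxifen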
Summary of the method: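 HUV-EC-C endothelial cells, 1000/well, were pre-incubated 5 hr at 37°C, then exposed to compounds for 16 hr at 37°C. Caspase-Glo 3/7 luminescence was read after 20 min at room temperature. AC50 came from Hill fits, normalized to DMSO and 100 uM tamoxifen.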

[16] = Cellular Toxicity (caspase-3) SHSY5Y (AID 657)
Summary of the method: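 SH-SY5Y human neuroblastoma cells (1500/well) were treated with compounds for 16 h at 37 °C, then Caspase-Glo 3/7 luminescence was read after 1 h at room temperature. Data normalized to DMSO and 10 uM staurosporine; AC50 from Hill fits.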

[17] = Cellular Toxicity (caspase-3) BJ (AID 658);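 note: 0% = DMSO basal and 100% = 10 µM staurosporine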
Summary of the method: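 Luminescent aminoluciferin-substrate cleavage reports caspase 3/7 activity in normal human BJ fibroblasts after 16 hr compound exposure at 37 °C. Normalized to DMSO (basal) and 10 uM staurosporine (100%); AC50 from Hill fit of concentration-response.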

[18] = Cellular Toxicity (caspase-3) MRC-5 (AID 659);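 note: 0% = DMSO basal and 100% = 10 µM staurosporine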
Summary of the method: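 Luminescence from caspase-cleaved aminoluciferin substrate (Caspase-Glo 3/7, 1 hr RT) reports caspase 3/7 activity in MRC-5 lung fibroblasts after 16 hr compound exposure. Normalized to DMSO basal and 10 uM staurosporine as 100%; AC50 from Hill fits.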

[19] = Cellular Toxicity (caspase-3) Mesangial (AID 660);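 note: cells exposed to compound for 16 h before the caspase read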
Summary of the method: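 Human renal glomerular mesangial cells (1000/well) were treated with compounds for 16 h at 37 °C in complete medium, then caspase 3/7 activity was read by Caspase-Glo luminescence. Data were normalized to DMSO and 100 uM tamoxifen; AC50 from Hill fits.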

O=C1c2c(O)ccc([N+](=O)[O-])c2C(=O)c2c([N+](=O)[O-])ccc(O)c21
inactive: outcome [13] | outcome [14] | outcome [15] | outcome [16] | outcome [17] | outcome [18] | outcome [19]
active: Potency [1] 28.5 µM | Potency [2] 25.8 µM | Potency [3] 27.4 µM | Potency [4] 30.1 µM | Potency [5] 28.8 µM | activity change, negative = cytotoxicity [6] -111% | activity change, negative = cytotoxicity [7] -139% | Potency [8] 31.6 µM | Potency [9] 31.6 µM | Potency [10] 25.1 µM | activity change, negative = cytotoxicity [11] -107% | Potency [12] 31.6 µM
